In the supplement of paper PMC11417369:
Whole data set: some 25,000 sequences, median “ln(normalized median fluorescence intensity)” near 6.7, cut for the highest 2% near 10. The sample as a whole holds a higher share of the highest values than the screen did.

The sequences below were run on PfHDP1 homeodomain (GST-tagged) (assay: gcPBM binding intensity (ln(normalized median fluorescence intensity)); higher = stronger DNA binding).
Outline: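 DNA-binding domains from P. falciparum, fused to GST and produced in E. coli, were put on an Agilent 4 × 180k double-stranded probe array for 1 h in 1× PBS holding 1% milk, 0.2 mg/ml BSA, 0.5% salmon testes DNA and 0.03% Triton X-100. Probes were primer-extended, 36 bp long and drawn from intergenic genomic regions, with negative controls included. After Alexa488 anti-GST antibody detection and a 488 nm scan, binding intensity was set as the highest Masliner-normalised natural-log median intensity across replicate spots of either probe orientation.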

| Sequence | gcPBM binding intensity (ln) |
| --- | --- |
| AAAAAATATACATATACACACATATGTATATATAAT [CACACA_site8676] | 6.34 |
| ATATGGATTATACATACATGCATACATACATACATA [TGCATGCA_site475] | 6.58 |
| AATGCTATCATTAATGCACACATTTAAACTTAATAT [CACACA_site5878] | 10.6 |
| ATCATATTTATATTGGTGCATTATGCATGAAATTTA [GTGCAC_site9571] | 10.6 |
| TTATAGAACTATATTGCACACATAATATATATATAT [CACACA_site9042] | 10.1 |
| TTTTTCATAAAACACACACACAAAAATAATGTGGAA [CACACA_site3687] | 6.56 |
| AATTATATTTAGTATATGCACACTTTATGTTTGTTA [CACACA_site2025] | 9.36 |
| CCATAATATTATAGACGTACGAATATATATAAAAGA [XGTACX_site7295] | 7.24 |
| ATATCAAACTAGAATGTGCGCATGCATTCAAGTTTT | 6.54 |
| TCAAGTATTAAAATGGGTACATAAATATGTGTATAT [XGTACX_site5884] | 6.63 |
| GCTAAAAGTATATGCACACACATATATATGCACATA [CACACA_site1635] | 11 |
| TAGTTAACAAATAATGCACACAAATGGATAAAATTA [CACACA_site9240] | 10.6 |
| ATGTCTACAGTTTTTGCACACATATAAATAAAAAAA [CACACA_site3600] | 10.3 |
| ACATGTCAAACATTTGCACACAAAAAAATAAAAATT [CACACA_site691] | 10.2 |
| TTAATAATAAAAAGGAGTACACTAATATACTATAAA [XGTACX_site2346] | 6.35 |
| TTTAAGAATTAACGGGGTACAATTCTTAAATATATA [XGTACX_site669] | 6.33 |
| TATATTAACAAAATGGTGCAATAATTTCTATATTAT [GTGCAC_site9857] | 10.5 |
| AAAAAAAAAAAAACTAGTACATATATATAGTATGAA [XGTACX_site6279] | 6.33 |
| TAATATTACATTTATTGTACTTTGTTTTTATTTTAT [XGTACX_site1605] | 6.27 |
| TAAATACATAAAAATTGTACACATTGTTTTCTCTTT [XGTACX_site6435] | 6.49 |
| GCTAAACAATAGTTTGCACACAATTTAAATATATAT [CACACA_site193] | 10.3 |
| GAGAAATGGAGACACACACACATATTATATATATAT [CACACA_site1532] | 8.68 |
| ATATTAATAATATATACACACATAAGTATTGTATAT [CACACA_site4095] | 6.46 |

| Sequence | gcPBM binding intensity (ln) |
| --- | --- |
| TTTGTTATATTTAATACACACATATTATAAACACAT [CACACA_site7703] | 6.88 |
| AAACATAAAGAAAAAAAAAATATATATTTATTTATT [GTGCAC_negctrl_site357] | 6.33 |
| ACCAATAAATATTTGGTGCATACATATATATATATA | 10.5 |
| ATCTAAAAATTTTACGCACACAAGTAAAAAAAAAAA [CACACA_site2485] | 7.14 |
| TACATATAAACAATAACACACACCTAGGTACATGGA [CACACA_site8178] | 6.49 |
| AAAAGTTGTATTTGCACACATAAAAAAAAGATATTA [CACACA_site3840] | 10.3 |
| AATTTAATATAATGCACACATAAAAAAAAAAAATTC [CACACA_site1504] | 10.6 |
| TATATATATATATATGTGCACATTTATTGCCTTTGC | 10.6 |
| TGTGCATAATTTTGTGCACACCACGCTAATAATTTT [CACACA_site2915] | 11.5 |
| TTCAAGATTTATTATACACACATATTAATATATATA [CACACA_site573] | 6.83 |
| ACAAAACTTTTAAGAACACACAAAAATGTACTATCG [CACACA_site7245] | 6.17 |
| ATTTTATTTAAATACACACACATATATATATTATAT [CACACA_site4607] | 7.14 |
| TAGAAGCATCATTTTACACACATGCAAATGTAAACT [CACACA_site6973] | 6.66 |
| ATATAAAAAAATTGCACACATAAATATATACATATA [CACACA_site1218] | 10.1 |
| TTTTGAAGTAACAAATAAATAAATAAATATATAAAA [GTGCAC_negctrl_site517] | 6.53 |
| ATATATATATGTAATAGTACATATGATAGTTTGTCA [XGTACX_site1545] | 8.51 |
| CGTAAATTTTTTAAAAGTACAAAAAGATACGAGAAA [XGTACX_site8722] | 6.46 |
| TATATATAATATTGCACACAAAATTAAAAGTAAATA [CACACA_site19] | 10.3 |
| TTAATTTTATTTTTTTGTACACATAAATATTATAAA [XGTACX_site4680] | 6.62 |
| TATATATATATATATTTTTTTTTTTTATGCACATGG [CACACA_negctrl_site1573] | 10.1 |
| TTCCAAAAAGTTATTACACACATATGTGCACATATA [CACACA_site6465] | 11.2 |
| TATAATCTAACATAATGTACATGTATATGCACTTTA [XGTACX_site369] | 8.43 |
| ATAATTATTCTTATGGTGCACTGAATATACATGTTG [GTGCAC_site9760] | 9.5 |

| Sequence | gcPBM binding intensity (ln) |
| --- | --- |
| ATATTTATACTATACACACCCAATTTAAAAAAAAAT [CACACA_site1163] | 7.11 |
| AATGTATATTATTGCACACATATATAAAATTATGCT [CACACA_site1096] | 10.5 |
| AAAAAAAAAAAAAACACACACATATAATATATTTAA [CACACA_site1337] | 6.35 |
| TTCTCTATAAATGCTGCACACACATTTAATTATTTA [CACACA_site8828] | 8.06 |
| TATAAACCTTTTTGCACGCACACAAAAAAAAAATAA [CACACA_site168] | 9.61 |
| AAAATATAATATAATGCACACATAAAAAAAAAATCA [CACACA_site7922] | 10.2 |
| ATTAATAATGAGTTATGTACATACATATTTTAAGAT [XGTACX_site7543] | 6.75 |
| ATACATTTATTGTATTGTACATAATATTATATATTC [XGTACX_site7115] | 6.55 |
| CACACCATATAATATATATATATGTATATATTTATA [CACACA_negctrl_site397] | 6.58 |
| ATATATATATATATTACACACTTTTTCTTTTTTTTT [CACACA_site2780] | 9.01 |
| TTTCCGTATAATTTTGCACACGAATATAAATTTGAT [CACACA_site137] | 10.3 |
| AGGAAATTTGTTATTGCACACAAATTTTTCTTTTTT [CACACA_site8732] | 9.48 |
| GAAATAATAAATTAAAAATCGTTTATAACATTTAAC [CACACA_negctrl_site425] | 6.21 |
| TTTTTATGGACTATGGTGCATTATATATAAATGAAA [GTGCAC_site9557] | 10.3 |
| ATATACACATATACATGTACAAATATATATACACAT [XGTACX_site2986] | 6.9 |
| GTGTACAGTTTTTGCACACATATAAATAAAAAAAAG [CACACA_site3599] | 10.2 |
| TCTATTATCCTTTGCACACAAAATAAATGAAAAAAT [CACACA_site3029] | 9.75 |
| TTTATCTAAATATGTGTGCACTCGTTAATTTTTTTT | 10.8 |
| CATGCTACATCTTATTGTACTTATCTAATGTTAGTA [XGTACX_site1863] | 6.75 |
| ATAAATCCCAAAACCTTGCAAGACAACGTTTGATCA [CACACA_negctrl_site1327] | 6.57 |
| TTAATTTATTTATGCACACATATATAATTACCCATA [CACACA_site682] | 10.7 |
| TTTTTACGTAAACAAAATAATTATATAATATTATTT [CACACA_negctrl_site1769] | 6.34 |
| TCTTTCTTATTTTAATGATATTTATTCATTCCAGTT [CACACA_negctrl_site1679] | 6.52 |

| Sequence | gcPBM binding intensity (ln) |
| --- | --- |
| TATACGAAATTGTGCACACATATATTTATGTATGTA [CACACA_site1509] | 11 |
| GTGTTTGAAAATAAAGCATGCAAATATATTTGAAAT [TGCATGCA_site386] | 7.23 |
| TACAATTTAAAACACACACACAATAATACATATATA [CACACA_site1251] | 6.89 |
| TTTTTTATTTTATTTTTTTCTGCTTATCCACATTAG [XGTACX_negctrl_site108] | 6.48 |
| GCTAAAAGTATATGCACACACATATAGATGCACATA [CACACA_site6868] | 10.7 |
| ACATACAAGAATTAAACACACACAAAATATAAATTC [CACACA_site8985] | 6.8 |
| TTAAAAAAATTAATATGTACATATATTTATATATAT [XGTACX_site5317] | 6.54 |
| TAAATTTTTAAATACACACATACACCCATACAGACA [CACACA_site548] | 7.18 |
| TACATATATTATTGCACACATATAAAATACCCCCAA [CACACA_site3895] | 10.8 |
| TCTACTATTATATATTGTACAAATGATACTTATATT [XGTACX_site1819] | 6.61 |
| CATATAGTATAAATTTGTACATAAATATATATATAT [XGTACX_site7477] | 8.91 |
| ATATATTTGATAAGAGTGCACAAATACATACATACA [GTGCAC_site9704] | 9.65 |
| CATACTCTACATAGATGTACTCATTTAAAAAAAAAA [XGTACX_site6945] | 6.12 |
| TATGGAAGAAAATATACACACAAAAAAAAAAAATGT [CACACA_site1486] | 6.58 |
| CATATAAAAATGTGCACACACACACCGATATATATT [CACACA_site4940] | 10.8 |
| TTCCTTTGTCCTAACTGTACTCAAATTTATTAGTGG [XGTACX_site226] | 7.04 |
| TATTGTATTTCATATTGTACTAAAAAAAAAAAAAAG [XGTACX_site6694] | 6.24 |
| TTTTCTCTAAAAAGGTGTACAACTAATAATGCACTG [XGTACX_site6074] | 10.6 |
| TAAAATAAATTGTGCACACATATTTATAAATATGAA [CACACA_site2331] | 10.7 |
| AAATTTTAATTAGACTGTACACATTTTAGAATAATT [XGTACX_site4819] | 6.17 |
| AAAATTAAACTCACACCACACACAAAAAAAAAAAAA [CACACA_site8131] | 6.32 |
